From PubChem BioAssay (NCI)
About 79,000 compounds went through this panel and 15% of them were active in at least one assay; those are over-represented in the sample as a whole. Values without a mark were called inactive. Calls of active or inactive are those of the source. Rule as the data show it: active = growth inhibition above about 70%; inactive = the rest.

Tests used:
[1] = NCI Yeast Anticancer Drug Screen. Data for the rad50 strain (AID 155);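 also: 0% = growth of vehicle-only cultures of the same strain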; details: S. cerevisiae rad50 strain growth inhibition, active compounds read high
How it was run: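 Genetically altered yeast (DNA repair pathway); compound treatment; growth inhibition vs vehicle ctrl.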

[2] = NCI Yeast Anticancer Drug Screen. Data for the mec2-1 strain (AID 157); details: S. cerevisiae mec2-1 strain, active compounds read high
How it was run: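 Yeast mec2-1 mutant treated with compound. Readout: growth inhibition vs vehicle controls.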

[3] = NCI Yeast Anticancer Drug Screen. Data for the sgs1 mgt1 strain (AID 161);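 also: 0% = growth of cultures given vehicle only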; details: S. cerevisiae sgs1 mgt1 strain, active compounds read high
How it was run: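 Genetically altered yeast, compound exposure, growth inhibition relative to vehicle.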

[4] = NCI Yeast Anticancer Drug Screen. Data for the cln2 rad14 strain (AID 165);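 also: 0% = growth equal to vehicle treated cultures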; details: S. cerevisiae cln2 rad14 strain, active compounds read high
How it was run: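 cln2 rad14 yeast strain; compound exposure; growth inhibition read vs vehicle controls.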

[5] = NCI Yeast Anticancer Drug Screen. Data for the bub3 strain (AID 167); details: S. cerevisiae bub3 mutant strain, active compounds read high
How it was run: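 Yeast carrying a defined mutation is treated with each compound, and growth is compared with that of vehicle-exposed cells to give inhibition.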

[6] = NCI Yeast Anticancer Drug Screen. Data for the mlh1 rad18 strain (AID 175); details: S. cerevisiae mlh1 rad18 strain growth inhibition, active compounds read high
How it was run: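 Yeast w/ defined DNA-repair lesions; compound exposure; growth vs vehicle controls → % inhibition.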

[7] = at 5.0 µM (retest, dose inferred, filed as 0.5)
[8] = at 50.0 µM (retest, dose inferred, filed as 5.0)

| Structure (SMILES) | growth inhibition [1, 7] | growth inhibition [1, 8] | growth inhibition ([1]; at 50.0 µM) | growth inhibition [2, 7] | growth inhibition [2, 8] | growth inhibition ([2]; at 50.0 µM) | growth inhibition [3, 7] | growth inhibition [3, 8] | growth inhibition ([3]; at 50.0 µM) | growth inhibition [4, 7] | growth inhibition [4, 8] | growth inhibition ([4]; at 50.0 µM) | growth inhibition [5, 7] | growth inhibition [5, 8] | growth inhibition ([5]; at 50.0 µM) | growth inhibition [6, 7] | growth inhibition [6, 8] | growth inhibition ([6]; at 50.0 µM) |
| --- | --- | --- | --- | --- | --- | --- | --- | --- | --- | --- | --- | --- | --- | --- | --- | --- | --- | --- |
| O=C(c1ccccc1)c1c(CC(O)c2ccccn2)n(C(=O)c2ccccc2)c2ccccc12 (stereo not given) | 6% | 88% (active) | 77.5% (active) | -8% | 75% (active) | 46.7% | 5% | 86% (active) | 82.5% (active) | 12% | 88% (active) | 65.7% | -10% | 93% (active) | 74.2% (active) | 2% | 86% (active) | 84% (active) |
| [Cl][Hg].c1ccc([As]c2ccc(-c3ccccc3)cc2)cc1 (stereo not given) | 99% (active) | 90% (active) | 99% (active) | 99% (active) | 92% (active) | 99.4% (active) | 100% (active) | 93% (active) | 99.2% (active) | 99% (active) | 91% (active) | 99% (active) | 99% (active) | 92% (active) | 98.5% (active) | 100% (active) | 92% (active) | 99% (active) |
| O=S(=O)([O-])[O-].[OH3+].[OH3+].[OH3+].[Ru+2].c1ccccc1 | -39% | -9% | 88.8% (active) | -1% | -2% | 92.2% (active) | -15% | 20% | 90.5% (active) | -9% | 15% | 89.6% (active) | -11% | 42% | 90.7% (active) | -38% | 30% | 87.5% (active) |
| CCC[CH2][Sn]1([CH2]CCC)[S]CC[N]1S(=O)(=O)c1ccc(C)cc1 | 79% (active) | 98% (active) | 91.8% (active) | 85% (active) | 99% (active) | 94% (active) | 77% (active) | 99% (active) | 92.6% (active) | 62% | 97% (active) | 91.5% (active) | 88% (active) | 98% (active) | 92.3% (active) | 88% (active) | 97% (active) | 92% (active) |
| CC(=O)OC1C(=O)OCC23CCC4(C)OC4C2OC2CC(OC(=O)/C=C/C=C/C(=O)OCCC1C)C3(C)C21CO1 (stereo not given) | 99% (active) | 99% (active) | 92.6% (active) | 100% (active) | 100% (active) | 93.8% (active) | 99% (active) | 99% (active) | 93.8% (active) | 98% (active) | 98% (active) | 92.5% (active) | 99% (active) | 98% (active) | 92.6% (active) | 100% (active) | 99% (active) | 92.3% (active) |
| CC1(C)CCC(C)(C)c2cc(Cl)c(O)cc21 | 4% | 1% | 97.8% (active) | 4% | 2% | 99.2% (active) | 4% | 2% | 52.5% | 5% | 4% | 96.6% (active) | 3% | 9% | 98.8% (active) | -1% | -4% | 97.2% (active) |
| CC(CN1CCCCCCC1)C(C#N)(c1ccccc1)c1ccccc1 (stereo not given) | 4% | 47% | 66.1% | 3% | 39% | 47.6% | 19% | 74% (active) | 67.5% | 6% | 46% | 84.1% (active) | 9% | 68% | 55.4% | 10% | 55% | 70.3% (active) |
| Cc1cccc(OCC(O)CN2CC2)c1 (stereo not given) | 2% | 64% | 87.4% (active) | 4% | 52% | 89.8% (active) | 4% | 78% (active) | 89.4% (active) | 4% | 34% | 87.8% (active) | -1% | 34% | 87.8% (active) | 2% | 95% (active) | 88.5% (active) |
| CC(=O)OC1CCC2(C)C3CCC4(C)C(OC(=O)c5ccccc5)CCC4C3CC(Br)C2(O)C1 (stereo not given) | 35% | 56% | 87.1% (active) | 27% | 39% | 87.9% (active) | 44% | 64% | 89.5% (active) | 40% | 44% | 90.8% (active) | 45% | 56% | 86.8% (active) | 42% | 56% | 85.7% (active) |
| C=CCN1C(=O)NC(=O)/C(=C/c2c3ccccc3cc3ccccc23)C1=O | 58% | 98% (active) | 69.2% | 85% (active) | 98% (active) | 47.7% | 66% | 99% (active) | 82.2% (active) | 48% | 98% (active) | -22.6% | 83% (active) | 96% (active) | 88% (active) | 79% (active) | 99% (active) | 85% (active) |
